Source: PubChem BioAssay
Rv3671c protease = inhibitors of M. tuberculosis serine protease Rv3671c; 0.048% of 320,000 active; AID 2606; inhibition, % at 5.96 µM; in the data active = inhibition above about 38%;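 note: extracellular domain of Rv3671c used as enzyme; 0% = enzyme with DMSO and 100% = no enzyme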
RecA splice inh = inhibitors of M. tuberculosis RecA intein splicing. 0.75% of 290,000 active. inhibition, % (concentration not given with the values). P9WHJ3. cell-free RecA intein splicing, fluorescence. AID 2221; in the data active = inhibition above about 30%;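 note: 0% = vehicle wells and 100% = reference inhibitor control wells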
GDH-TPI inh = counter-screen for M. tuberculosis FBA inhibitors: GDH-TPI coupled enzymes; inhibition, % at 4.8 µM; AID 588335; 1.2% of 360,000 active; GDH-TPI coupled enzyme counterscreen, NADH absorbance; in the data active = inhibition above about 30%;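 note: 0% = DMSO wells and 100% = wells lacking the enzyme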
Mtb FBA inh = inhibits M. tuberculosis FBA enzyme; P9WQA3; purified M. tuberculosis FBA, fluorescence read-out; inhibition, % at 1 µM; 2.3% of 360,000 active; AID 588726; in the data active = inhibition above about 27%;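 note: 0% = vehicle and 100% = reference inhibitor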
Target sequence (P9WQA3 whole entry, looked up): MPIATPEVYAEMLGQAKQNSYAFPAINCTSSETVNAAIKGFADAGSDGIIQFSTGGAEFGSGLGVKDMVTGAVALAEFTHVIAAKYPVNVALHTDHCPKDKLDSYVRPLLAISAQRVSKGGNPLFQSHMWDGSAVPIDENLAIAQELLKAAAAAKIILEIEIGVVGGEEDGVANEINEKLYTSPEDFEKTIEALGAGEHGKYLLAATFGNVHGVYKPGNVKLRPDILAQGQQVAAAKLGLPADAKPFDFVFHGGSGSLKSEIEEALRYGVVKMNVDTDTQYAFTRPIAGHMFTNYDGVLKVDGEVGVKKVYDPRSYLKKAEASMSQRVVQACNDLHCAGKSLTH
BH1578 lux ind = induces V. cholerae light production without autoinducers | V. cholerae BH1578 lux reporter, luminescence, 6 h | activation, % at 18.7 µM | 0.16% of 350,000 active | AID 588436; in the data active = activation mostly above about 9.7%, no sharp cut-off
UGM FP inh = Mtb UDP-galactopyranose mutase inhibition | P9WIQ1 | purified UGM, fluorescence polarization probe displacement | inhibition, % at 10 µM | 0.06% of 320,000 active | AID 504406; in the data active = inhibition above about 10%, passing the limit was not always enough
Numbers without * were called inactive; i = inactive; . = no result shown; + = active, no number. Sampled rows, rich in hits. Any-hit rate of the full collection: about 4.1%.

SMILES | Rv3671c protease | RecA splice inh | GDH-TPI inh | Mtb FBA inh | BH1578 lux ind | UGM FP inh
Cc1ccc(C)c(N2CCN(CCCc3ccccc3)CC2)c1 | . | 1.7 | 16.2 | -2.1 | i | -2.2
CC(C)n1cc(-c2ccc(Cl)cc2)cc(C#N)c1=O | 5.0 | 5.0 | 8.2 | 3.5 | -0.6 | -1.6
COc1cc(/C=N\NC(=O)c2sc(N)nc2C)cc(OC)c1OC | 2.6 | -2.6 | 41.5* | -9.1 | i | -1.0
CN1CCN(C(=O)c2cc([N+](=O)[O-])ccc2Cl)CC1 | 6.5 | -1.1 | 7.3 | 3.1 | i | 1.3
O=c1[nH]nc(Sc2ncnc3sccc23)n1CCc1ccccc1 | 0.5 | 31.4* | -4.1 | -0.4 | -0.6 | 1.3
O=C(COc1ccc2ccccc2c1)Nc1ccccc1C(=O)O | -8.0 | 2.0 | -1.5 | 3.1 | 11.1 | 1.6
c1ccc2c3c(cc(N4CCOCC4)c2c1)OC1(N2CCOCC2)CCCCC1O3 (centres undefined) | -13.6 | 2.3 | 0.8 | 89.5* | i | 2.3
CCCCOc1ccc(C(=O)N/C(=C/C=C/c2ccccc2)C(=O)NC)cc1 | -9.9 | . | 32.8* | 0.1 | -0.3 | 0.4
C=CCOc1c(CNc2cccc(C(=O)O)c2)cccc1OCC | -5.3 | 0.0 | 0.3 | 24.9 | -0.4 | -3.0
CC(=O)N(CCN(C(C)=O)c1ccccc1)c1ccccc1 | -18.3 | -2.8 | -2.2 | 2.0 | -1.5 | 6.2
O=C(CC1C[C@H](C(=O)N2CCCCC2)[C@@]2(CCc3ccccc3)c3[nH]c4ccccc4c3CCN2C1=O)NCCCn1ccnc1 (some centres undefined) | 5.1 | . | 0.0 | -0.1 | i | 1.3
O=C(C[C@H]1C/C=C\CC[C@H](Cc2ccc(F)cc2)C(=O)O[C@H](c2ccccc2)CNC1=O)N[C@H](CO)Cc1ccccc1 | -5.5 | . | 9.4 | -0.2 | -0.2 | 1.1
N#CC(C#N)=Cc1c[nH]c(=O)c(C#N)c1Nc1ccccc1 | -3.0 | i | 16.1 | + | -0.6 | 4.7
O=C(NC1CCCC1)c1cc(=O)[nH]c2ccccc12 | 2.1 | -0.9 | 42.9* | 3.3 | -0.1 | -3.4
Cc1cccc(Nc2nc(N)c(C#N)c(CC#N)c2C#N)c1 | 3.0 | 1.7 | 64.2* | -0.4 | -0.4 | -1.6
CC(=O)C1(O)CCC2C3CC(C)C4=CC(=O)C=CC4(C)C3(F)C(O)CC21C (centres undefined) | . | . | 6.9 | 0.6 | i | .
O=C(Oc1ccc2ccc(=O)oc2c1)c1ccco1 | -0.9 | -1.5 | 4.2 | + | i | 0.5
CC(C(=O)N=Nc1c(O)[nH]c2ccccc12)n1cnc2ccccc2c1=O (centres undefined) | 2.1 | -2.7 | 9.8 | -1.3 | -0.3 | -0.7
CCOC(=O)/C(C#N)=C1/C=CN(Cc2ccccc2)C=N1 | 3.7 | -1.7 | 48.3* | -2.7 | -0.7 | -1.7
COc1cc(CN2C[C@@H](CO)O[C@@H](n3cnc4c(N5CCN(c6ccccc6)CC5)ncnc43)C2)cc(OC)c1OC | . | . | 4.0 | 6.4 | -0.2 | .
O=C(O)c1ccc(N2N=C(c3ccccc3)CC2c2ccccc2)cc1 (centres undefined) | 2.0 | -429.3 | 32.2* | + | i | 2.5
COc1ccccc1N1C(=O)C2C(C(=O)c3ccccc3)=NN(c3ccc(Br)cc3)C2C1=O (centres undefined) | -8.9 | -87.8 | 11.7 | -0.1 | -0.5 | 10.9*
CC(C)(C)c1ccc(-c2nc(C#N)c(N3CCC(C(N)=O)CC3)o2)cc1 | -3.4 | -2.9 | 21.0 | 166.0* | -1.1 | -1.4
CN(C1=C(NC(=O)c2ccc(Cl)cc2)C(=O)c2ccccc2C1=O)c1ccccc1 | 1.1 | 43.0* | 11.8 | -0.8 | 0.3 | -2.8
Cc1ccc(-c2cc(-c3ccc(C)cc3)[n+](-c3ccccc3)c(-c3ccc(C)cc3)c2)cc1 | -7.5 | 23.7 | 25.0 | 10.7 | -4.0 | 0.0
SMILES | Rv3671c protease | RecA splice inh | GDH-TPI inh | Mtb FBA inh | BH1578 lux ind | UGM FP inh
CCCOc1ccccc1/C=N/NC(=O)C1CC1 | . | -1.8 | 4.4 | -0.8 | i | 4.3
O=C(c1ccc(S(=O)(=O)Cc2ccccc2Cl)c([N+](=O)[O-])c1)N1CCOCC1 | 1.4 | 0.2 | -3.4 | -1.4 | i | 1.6
CCN(CC)c1ccc2c(c1)oc(=O)c1c(Cl)cc(=O)oc12 | 14.8 | . | 35.0* | 4.4 | -1.4 | 1.3
COc1ccc(-c2cc(C#N)nc(Cl)n2)cc1 | 6.1 | 40.5* | 21.9 | 9.4 | i | -1.1
O=C(NCCc1ccccc1)c1ccc(=O)oc1 | -6.3 | -1.3 | 75.4* | 0.7 | i | 0.3
COc1cc2c3nnc(-c4ccc(F)cc4)c-3cn(Cc3ccc(C)cc3)c2cc1OC | 3.4 | -74.3 | 7.1 | 2.8 | -0.3 | 15.4*
CNc1ncc(C(=O)c2ccc(Cl)c(Cl)c2)s1 | -3.3 | 1.5 | 34.1* | -0.9 | -0.4 | -0.4
COc1c2ccoc2nc2c(OC)c(OCC(O)C(C)(C)O)ccc12 (centres undefined) | 6.7 | . | 13.0 | 146.3* | . | -2.5
Cn1c(=O)c2cc(NC(=O)NCCc3cccs3)ccc2n1Cc1ccccc1 | . | . | 13.7 | 140.7* | i | .
O=C(Nc1nc2ccccc2s1)c1cc2c(s1)-c1ccccc1OC2 | -14.5 | -14.6 | 2.0 | 5.7 | -0.2 | 0.3
CC1OC(c2ccccc2)OC2COC(c3ccccc3)OC12 (centres undefined) | . | . | 3.2 | 2.9 | . | .
O=Cc1ccnc(-c2ccc(OC(=O)c3ccco3)cc2)n1 | 4.3 | 35.6* | -6.3 | 3.3 | -0.5 | 3.6
CCOC(=O)/C(C#N)=C1/C=CN(c2ccc(C)cc2)C=N1 | -6.3 | -0.4 | 43.3* | -6.0 | -0.4 | -0.4
C[C@@H]1CN([C@H](C)CO)C(=O)CCCn2nncc2CO[C@H]1CN(C)Cc1ccc2cccnc2c1 | . | . | 9.3 | -1.5 | -0.4 | .
COc1ccc2oc(=O)c(C(=O)OCC(=O)c3ccc([N+](=O)[O-])cc3)cc2c1 | 4.8 | -1.6 | . | . | . | 0.6
Clc1ccccc1/C=C/C=N/Nc1nc(N2CCOCC2)nc(N2CCOCC2)n1 | -6.9 | -3.1 | 40.2* | -3.6 | -0.1 | -2.3
COc1cccc(NC(=O)C2(C)CCCN(C(C)C)C2)c1 (centres undefined) | . | . | 5.5 | 2.2 | -0.4 | .
COc1ccc(-c2c(-c3cccc(C)c3)oc3ccc(-c4ccc5c(c4)OCO5)cc23)cn1 | -5.4 | 2.8 | 4.9 | 3.4 | -5.0 | -0.4
Cc1ccc(S(=O)(=O)N2CCC(C(=O)N3CCN(c4ccccn4)CC3)CC2)cc1 | -3.6 | 0.8 | -0.3 | 5.9 | i | -4.6
CCCc1cc(=O)oc2cc(C)c(CN3CCCC3)c(O)c12 | -7.7 | -0.7 | 14.1 | 10.6 | -0.6 | -1.8
C=CSc1sc(Cl)c(N2CCOCC2)c1[N+](=O)[O-] | -0.8 | 30.3* | 0.3 | 5.1 | -0.2 | 1.6
Nc1nonc1-n1nnc(C(=O)N/N=C/c2ccncc2)c1CSc1ccccc1 | -11.9 | 0.8 | 2.2 | 3.0 | -0.2 | 2.4
COc1ccc(-c2cn3cccnc3n2)cc1NC(=O)C(C)Oc1ccccc1 (centres undefined) | -4.7 | -0.5 | 13.3 | 122.4* | -0.3 | -3.6
O=C(Nc1cccnc1)c1cccc(-c2cc3ccccc3oc2=O)c1 | -4.0 | 0.2 | -1.9 | 2.7 | -0.5 | -4.6
CN(C)C(=O)COC(=O)c1cc(Cl)cc(Cl)c1N | 1.4 | -6.0 | 5.2 | 127.4* | -0.4 | -0.7
CC(C)(O)[C@H](O)Cc1cc2ccc(=O)oc2cc1O[C@@H]1O[C@H](CO)[C@@H](O)[C@H](O)[C@H]1O | -1.9 | . | 12.7 | 5.9 | i | 4.3
COc1cc2oc(=O)ccc2cc1-c1c(OC)ccc2ccc(=O)oc12 | -1.7 | . | 35.3* | 3.7 | -0.4 | .
CN(C)C(=O)c1cc(C(=O)c2ccc(F)cc2F)c[nH]1 | 0.9 | -0.6 | 2.6 | 1.3 | 1.6 | -1.0
